Assay results: the supplement of paper PMC11732987, “Enantioselective OTUD7B fragment discovery through chemoproteomics screening and high-throughput optimisation” (Communications Chemistry, 2025)

Columns and labels:
Experiment in all cases: log2 ratio of Biotin-Ahx-Ub-VS probe labelling (compound/DMSO); higher = less target engagement, active = hit call of the paper (q ≤ 0.05, log2 ratio ≤ -1)
Conditions in all cases: treatment time: 3 h
[1] = compound: CCC1N(CCc2sccc12)C(=O)CCl
Summary of the method: (§1)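 HEK293T lysate (495 µg per sample, in Tris/CHAPS/IGEPAL buffer with protease inhibitors) was exposed in triplicate to compound at 50 or 200 µM, or to DMSO, for 3 h, then to Biotin-Ahx-Ub-VS (0.5 µM final) for 1 h. The labelled DUBs were enriched on NeutrAvidin, digested with LysC and trypsin, and analysed by diaPASEF LC-MS/MS. Average base-two log ratios of compound over DMSO came from median-normalised label-free quantities by unpaired t-test. Only proteins with at least 2 unique peptides were used.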

[2] = compound: CN1c2ccccc2C(CS1(=O)=O)NC(=O)CCl
Summary of the method: as §1

[3] = compound: Cl.ClCC(=O)N1CCc2ncncc2C1
Summary of the method: as §1

[4] = compound: Cl.Cn1ncc2C(CCCc12)NC(=O)CCl
Summary of the method: as §1

[5] = compound: ClCC(=O)NC1CCOc2ccccc12
Summary of the method: as §1

[6] = compound: ClCC(=O)NC1CCCc2ccccc12
Summary of the method: (§2)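 Each value is an average ratio of compound to vehicle, calculated by unpaired t-test. Lysate from HEK293T cells (495 µg per sample) was incubated in triplicate with compound over a concentration range or vehicle for 3 h and then with Biotin-Ahx-Ub-VS (0.5 µM final) for 1 h. Probe-labelled deubiquitinases were captured on NeutrAvidin, digested and run by diaPASEF LC-MS/MS, with Spectronaut label-free quantities normalised to the global median. Ratios are log2, and only proteins with at least two unique peptides were used.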

[7] = compound: ClCC(=O)N[C@@H]1CCCc2ccccc12
Summary of the method: as §2

[8] = compound: ClCC(=O)N[C@H]1CCCc2ccccc12
Summary of the method: as §2

[9] = compound: CCC1N(CCc2cc(OC)c(Cl)cc12)C(=O)CCl
Summary of the method: as §1

[10] = compound: CCCC1N(CCc2cc(OC)c(OC)cc12)C(=O)CCl
Summary of the method: as §1

Measured: log2 ratio of Biotin-Ahx-Ub-VS probe labelling

PRPF8 (UniProt Q6P2Q9)
inactive: [1]; compound concentration: 50uM -0.0394 | [1]; compound concentration: 200uM -0.112 | [2]; compound concentration: 50uM -0.0921 | [2]; compound concentration: 200uM -0.054 | [3]; compound concentration: 50uM 0.0381 | [3]; compound concentration: 200uM -0.119 | [4]; compound concentration: 50uM 0.0788 | [4]; compound concentration: 200uM 0.0562 | [5]; compound concentration: 50uM 0.0594 | [5]; compound concentration: 200uM -0.157 | [6]; compound concentration: 0.78uM -0.034 | [6]; compound concentration: 1.56uM -0.0309 | [6]; compound concentration: 3.13uM -0.104 | [6]; compound concentration: 6.25uM -0.01 | [6]; compound concentration: 12.5uM -0.0322 | [6]; compound concentration: 25uM -0.101 | [6]; compound concentration: 50uM -0.0882 | [6]; compound concentration: 100uM -0.0511 | [6]; compound concentration: 200uM -0.0422 | [7]; compound concentration: 0.78uM -0.0504 | [7]; compound concentration: 1.56uM -0.022 | [7]; compound concentration: 3.13uM -0.0939 | [7]; compound concentration: 6.25uM -0.0748 | [7]; compound concentration: 12.5uM -0.0604 | [7]; compound concentration: 25uM -0.0428 | [7]; compound concentration: 50uM -0.086 | [7]; compound concentration: 100uM -0.0702 | [7]; compound concentration: 200uM -0.137 | [8]; compound concentration: 0.78uM -0.0339 | [8]; compound concentration: 1.56uM -0.0293 | [8]; compound concentration: 3.13uM -0.049 | [8]; compound concentration: 6.25uM 0.0146 | [8]; compound concentration: 12.5uM -0.0785 | [8]; compound concentration: 25uM -0.109 | [8]; compound concentration: 50uM -0.0661 | [8]; compound concentration: 100uM -0.111 | [8]; compound concentration: 200uM -0.149 | [9]; compound concentration: 50uM 0.0405 | [9]; compound concentration: 200uM 0.131 | [10]; compound concentration: 50uM -0.0761 | [10]; compound concentration: 200uM -0.182

UniProt P51784
UniProt P51784, sequence (P51784 whole entry): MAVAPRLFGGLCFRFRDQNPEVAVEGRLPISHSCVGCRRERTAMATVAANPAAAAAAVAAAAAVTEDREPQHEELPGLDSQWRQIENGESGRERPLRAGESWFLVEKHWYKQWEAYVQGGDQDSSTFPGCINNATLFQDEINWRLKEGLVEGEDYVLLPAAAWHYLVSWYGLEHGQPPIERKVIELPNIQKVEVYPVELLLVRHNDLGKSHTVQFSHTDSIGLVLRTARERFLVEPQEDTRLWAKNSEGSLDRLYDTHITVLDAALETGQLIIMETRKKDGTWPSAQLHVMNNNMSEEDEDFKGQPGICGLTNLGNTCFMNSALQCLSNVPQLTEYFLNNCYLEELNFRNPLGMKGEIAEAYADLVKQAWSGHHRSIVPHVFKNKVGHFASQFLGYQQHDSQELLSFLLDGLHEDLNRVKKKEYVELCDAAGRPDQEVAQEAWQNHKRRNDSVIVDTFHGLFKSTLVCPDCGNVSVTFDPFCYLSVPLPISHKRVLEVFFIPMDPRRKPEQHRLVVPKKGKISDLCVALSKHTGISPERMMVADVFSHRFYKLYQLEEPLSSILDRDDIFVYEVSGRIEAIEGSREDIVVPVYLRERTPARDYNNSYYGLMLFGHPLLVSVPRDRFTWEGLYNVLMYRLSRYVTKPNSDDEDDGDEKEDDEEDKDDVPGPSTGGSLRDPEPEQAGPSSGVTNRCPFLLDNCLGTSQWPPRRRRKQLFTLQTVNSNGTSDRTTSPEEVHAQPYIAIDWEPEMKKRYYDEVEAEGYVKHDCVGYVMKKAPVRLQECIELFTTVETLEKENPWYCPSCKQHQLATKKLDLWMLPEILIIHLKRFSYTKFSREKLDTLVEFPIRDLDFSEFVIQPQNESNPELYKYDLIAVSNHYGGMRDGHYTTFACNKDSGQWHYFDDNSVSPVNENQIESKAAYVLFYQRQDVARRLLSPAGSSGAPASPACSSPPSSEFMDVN
active: [10]; compound concentration: 200uM -1.44
inactive: [1]; compound concentration: 50uM 0.031 | [1]; compound concentration: 200uM -0.194 | [2]; compound concentration: 50uM -0.0381 | [2]; compound concentration: 200uM -0.118 | [3]; compound concentration: 50uM 0.0396 | [3]; compound concentration: 200uM -0.389 | [4]; compound concentration: 50uM 0.218 | [4]; compound concentration: 200uM 0.132 | [5]; compound concentration: 50uM 0.157 | [5]; compound concentration: 200uM -0.115 | [6]; compound concentration: 0.78uM -0.0264 | [6]; compound concentration: 1.56uM -0.0198 | [6]; compound concentration: 3.13uM -0.0986 | [6]; compound concentration: 6.25uM 0.0318 | [6]; compound concentration: 12.5uM -0.0982 | [6]; compound concentration: 25uM -0.201 | [6]; compound concentration: 50uM 0.0391 | [6]; compound concentration: 100uM -0.0818 | [6]; compound concentration: 200uM -0.0885 | [7]; compound concentration: 0.78uM -0.219 | [7]; compound concentration: 1.56uM -0.052 | [7]; compound concentration: 3.13uM -0.00301 | [7]; compound concentration: 6.25uM -0.0872 | [7]; compound concentration: 12.5uM -0.0816 | [7]; compound concentration: 25uM 0.00546 | [7]; compound concentration: 50uM -0.0574 | [7]; compound concentration: 100uM -0.00104 | [7]; compound concentration: 200uM -0.228 | [8]; compound concentration: 0.78uM -0.0931 | [8]; compound concentration: 1.56uM -0.0394 | [8]; compound concentration: 3.13uM -0.0291 | [8]; compound concentration: 6.25uM 0.0533 | [8]; compound concentration: 12.5uM -0.077 | [8]; compound concentration: 25uM -0.127 | [8]; compound concentration: 50uM -0.0252 | [8]; compound concentration: 100uM -0.0157 | [8]; compound concentration: 200uM -0.158 | [9]; compound concentration: 50uM -0.0453 | [9]; compound concentration: 200uM -0.739 | [10]; compound concentration: 50uM -0.482

UniProt Q5T2D3
UniProt Q5T2D3, sequence (Q5T2D3 whole entry): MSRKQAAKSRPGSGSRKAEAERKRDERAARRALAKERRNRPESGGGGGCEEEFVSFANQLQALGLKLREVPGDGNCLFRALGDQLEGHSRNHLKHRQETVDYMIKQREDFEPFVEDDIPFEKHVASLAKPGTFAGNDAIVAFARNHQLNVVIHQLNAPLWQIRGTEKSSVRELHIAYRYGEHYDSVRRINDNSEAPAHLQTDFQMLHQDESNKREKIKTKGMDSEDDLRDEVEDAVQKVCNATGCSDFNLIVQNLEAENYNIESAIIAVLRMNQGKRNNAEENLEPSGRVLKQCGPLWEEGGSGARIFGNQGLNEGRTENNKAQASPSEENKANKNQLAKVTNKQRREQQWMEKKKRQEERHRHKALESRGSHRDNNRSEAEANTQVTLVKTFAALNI
inactive: [1]; compound concentration: 50uM -0.152 | [1]; compound concentration: 200uM -0.102 | [2]; compound concentration: 50uM -0.294 | [2]; compound concentration: 200uM -0.292 | [3]; compound concentration: 50uM -0.0797 | [3]; compound concentration: 200uM -0.274 | [4]; compound concentration: 50uM -0.136 | [4]; compound concentration: 200uM 0.135 | [5]; compound concentration: 50uM -0.0283 | [5]; compound concentration: 200uM -0.137 | [6]; compound concentration: 0.78uM -0.198 | [6]; compound concentration: 1.56uM -0.0928 | [6]; compound concentration: 3.13uM -0.11 | [6]; compound concentration: 6.25uM -0.192 | [6]; compound concentration: 12.5uM -0.113 | [6]; compound concentration: 25uM 0.0408 | [6]; compound concentration: 50uM -0.0723 | [6]; compound concentration: 100uM -0.0612 | [6]; compound concentration: 200uM -0.179 | [7]; compound concentration: 0.78uM -0.153 | [7]; compound concentration: 1.56uM -0.131 | [7]; compound concentration: 3.13uM -0.0877 | [7]; compound concentration: 6.25uM -0.0936 | [7]; compound concentration: 12.5uM -0.0592 | [7]; compound concentration: 25uM -0.125 | [7]; compound concentration: 50uM -0.234 | [7]; compound concentration: 100uM -0.0551 | [7]; compound concentration: 200uM -0.296 | [8]; compound concentration: 0.78uM -0.237 | [8]; compound concentration: 1.56uM -0.21 | [8]; compound concentration: 3.13uM -0.232 | [8]; compound concentration: 6.25uM -0.0509 | [8]; compound concentration: 12.5uM 0.00779 | [8]; compound concentration: 25uM -0.0485 | [8]; compound concentration: 50uM 0.0602 | [8]; compound concentration: 100uM 0.0541 | [8]; compound concentration: 200uM -0.193 | [9]; compound concentration: 50uM 0.0656 | [9]; compound concentration: 200uM -0.0849 | [10]; compound concentration: 50uM -0.315 | [10]; compound concentration: 200uM -0.497

USP42 (UniProt Q9H9J4)
UniProt Q9H9J4, sequence (Q9H9J4 whole entry): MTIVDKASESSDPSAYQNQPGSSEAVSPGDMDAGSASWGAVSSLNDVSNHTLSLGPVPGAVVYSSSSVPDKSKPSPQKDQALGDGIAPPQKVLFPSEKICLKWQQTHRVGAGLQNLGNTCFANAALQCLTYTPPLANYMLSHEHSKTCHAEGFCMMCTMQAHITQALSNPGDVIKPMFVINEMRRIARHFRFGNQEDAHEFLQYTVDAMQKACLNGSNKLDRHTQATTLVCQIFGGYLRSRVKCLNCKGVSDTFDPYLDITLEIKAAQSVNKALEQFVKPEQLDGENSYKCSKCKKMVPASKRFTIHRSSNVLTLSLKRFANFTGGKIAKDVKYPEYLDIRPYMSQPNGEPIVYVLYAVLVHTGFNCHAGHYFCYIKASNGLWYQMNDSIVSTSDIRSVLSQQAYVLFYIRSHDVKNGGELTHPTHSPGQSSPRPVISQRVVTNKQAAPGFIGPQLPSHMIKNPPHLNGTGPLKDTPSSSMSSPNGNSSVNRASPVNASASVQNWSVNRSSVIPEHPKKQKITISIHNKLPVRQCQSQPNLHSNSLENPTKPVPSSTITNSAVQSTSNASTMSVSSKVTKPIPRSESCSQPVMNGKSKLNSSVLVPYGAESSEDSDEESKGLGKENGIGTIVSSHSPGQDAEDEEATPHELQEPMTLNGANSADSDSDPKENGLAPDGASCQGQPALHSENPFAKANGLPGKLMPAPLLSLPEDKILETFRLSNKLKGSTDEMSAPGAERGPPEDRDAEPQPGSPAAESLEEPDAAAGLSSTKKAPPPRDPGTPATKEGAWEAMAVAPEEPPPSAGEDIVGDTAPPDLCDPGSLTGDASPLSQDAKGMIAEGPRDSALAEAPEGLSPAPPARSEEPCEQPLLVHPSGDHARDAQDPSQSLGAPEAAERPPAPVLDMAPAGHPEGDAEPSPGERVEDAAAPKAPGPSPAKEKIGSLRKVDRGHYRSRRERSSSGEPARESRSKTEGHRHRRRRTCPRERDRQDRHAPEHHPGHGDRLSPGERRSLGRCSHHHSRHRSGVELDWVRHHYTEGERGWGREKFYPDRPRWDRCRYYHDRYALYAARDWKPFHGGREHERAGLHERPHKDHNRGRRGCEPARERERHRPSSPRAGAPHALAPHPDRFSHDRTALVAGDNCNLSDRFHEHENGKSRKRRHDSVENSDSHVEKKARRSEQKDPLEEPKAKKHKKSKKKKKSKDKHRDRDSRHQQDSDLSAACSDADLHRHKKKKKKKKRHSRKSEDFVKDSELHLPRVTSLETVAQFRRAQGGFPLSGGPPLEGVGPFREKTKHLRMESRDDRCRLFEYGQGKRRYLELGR
inactive: [1]; compound concentration: 50uM 0.0875 | [1]; compound concentration: 200uM 0.424 | [2]; compound concentration: 50uM 0.125 | [2]; compound concentration: 200uM 0.131 | [3]; compound concentration: 50uM 0.0642 | [3]; compound concentration: 200uM 0.249 | [4]; compound concentration: 50uM -0.167 | [4]; compound concentration: 200uM 0.115 | [5]; compound concentration: 50uM -0.093 | [5]; compound concentration: 200uM 0.371 | [6]; compound concentration: 0.78uM -0.0166 | [6]; compound concentration: 1.56uM -0.0953 | [6]; compound concentration: 3.13uM -0.0821 | [6]; compound concentration: 6.25uM -0.0491 | [6]; compound concentration: 12.5uM -0.106 | [6]; compound concentration: 25uM -0.0142 | [6]; compound concentration: 50uM -0.0733 | [6]; compound concentration: 100uM 0.00602 | [6]; compound concentration: 200uM -0.207 | [7]; compound concentration: 0.78uM 0.0511 | [7]; compound concentration: 1.56uM 0.0688 | [7]; compound concentration: 3.13uM 0.0123 | [7]; compound concentration: 6.25uM 0.154 | [7]; compound concentration: 12.5uM -0.0261 | [7]; compound concentration: 25uM 0.0226 | [7]; compound concentration: 50uM -0.157 | [7]; compound concentration: 100uM 0.109 | [7]; compound concentration: 200uM 0.00814 | [8]; compound concentration: 0.78uM -0.186 | [8]; compound concentration: 1.56uM -0.0565 | [8]; compound concentration: 3.13uM -0.196 | [8]; compound concentration: 6.25uM -0.273 | [8]; compound concentration: 12.5uM -0.0469 | [8]; compound concentration: 25uM 0.0215 | [8]; compound concentration: 50uM -0.0548 | [8]; compound concentration: 100uM 0.132 | [8]; compound concentration: 200uM -0.0982 | [9]; compound concentration: 50uM -0.199 | [9]; compound concentration: 200uM 0.281 | [10]; compound concentration: 50uM -0.0757 | [10]; compound concentration: 200uM 0.0626
